This note sets out measurements from PubChem BioAssay (NCI).

The nature of assay [1]: NCI Yeast Anticancer Drug Screen. Data for the rad50 strain (AID 155).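 Also: 0% = growth of vehicle-only cultures of the same strain.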 The note with it: S. cerevisiae rad50 strain growth inhibition, stronger effect = higher value. Put shortly:
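Relative growth inhibition (compound vs vehicle) was measured in yeast with a defined repair-gene alteration.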

Assay [2] in a line: NCI Yeast Anticancer Drug Screen. Data for the mec2-1 strain (AID 157). Conditions: S. cerevisiae mec2-1 strain, stronger effect = higher value. Put shortly:
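Yeast mec2-1 mutant treated with compound. Readout: growth inhibition vs vehicle controls.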

Assay [3] is described as follows: NCI Yeast Anticancer Drug Screen. Data for the sgs1 mgt1 strain (AID 161).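 Also: 0% = growth of cultures given vehicle only.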 The note with it: S. cerevisiae sgs1 mgt1 strain, stronger effect = higher value. Put shortly: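 Test agents were incubated with a DNA-repair-mutant yeast strain. Growth was then read and compared against vehicle-treated controls.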
Assay [4] is described as follows: NCI Yeast Anticancer Drug Screen. Data for the cln2 rad14 strain (AID 165).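 Also: 0% = growth equal to vehicle treated cultures.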 The note with it: S. cerevisiae cln2 rad14 strain, stronger effect = higher value. Put shortly: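 cln2 rad14 yeast strain; compound exposure; growth inhibition read vs vehicle controls.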
A short description of assay [5]: NCI Yeast Anticancer Drug Screen. Data for the bub3 strain (AID 167). Conditions: S. cerevisiae bub3 mutant strain, stronger effect = higher value. The essentials:
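Screening used yeast with an engineered genetic alteration affecting cell cycle control. Compound-exposed cultures were compared with vehicle cultures, and reduced growth was taken as inhibition.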

The nature of assay [6]: NCI Yeast Anticancer Drug Screen. Data for the mlh1 rad18 strain (AID 175). Conditions: S. cerevisiae mlh1 rad18 strain growth inhibition, stronger effect = higher value. Put shortly:
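Yeast w/ defined DNA-repair lesions; compound exposure; growth vs vehicle controls → % inhibition.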

The mark [7] stands for this setting: at 5.0 µM (retest, dose inferred, filed as 0.5).
[8] abbreviates: at 50.0 µM (retest, dose inferred, filed as 5.0).

This is part of a sample that, as a whole, favours compounds with a hit. Of some 79,000 tested, about 15% had one in any assay. Values without a mark were called inactive. Activity calls are given as the source filed them. Rule as the data show it: active = growth inhibition above about 70%; inactive = the rest.

With `COc1ccc(CCBr)cc1`, the growth inhibition in assay [1] (setting [7]) was -1%; in assay [1] (setting [8]), -17%; in assay [1] (at 50.0 µM), 14.7%; in assay [2] (setting [7]) it was -23%; in assay [2] (setting [8]) it was -13%; in assay [2] (at 50.0 µM) it was 14%. The growth inhibition is -15% in assay [3] (setting [7]); -7% in assay [3] (setting [8]); 22.2% in assay [3] (at 50.0 µM); 17% in assay [4] (setting [7]); -1% in assay [4] (setting [8]); 0.5% in assay [4] (at 50.0 µM). Further, the growth inhibition in assay [5] (setting [7]) was -17%; in assay [5] (setting [8]), -7%; in assay [5] (at 50.0 µM), 18.1%; in assay [6] (setting [7]), -27%; in assay [6] (setting [8]) it was -41%; in assay [6] (at 50.0 µM) it was 15.2%.
For `O=C(NC(=Nc1ccccc1)SCCSC(=Nc1ccccc1)NC(=O)c1ccccc1)c1ccccc1`, the growth inhibition was 0% in assay [1] (setting [7]); 0% in assay [1] (setting [8]); 85.6% (active) in assay [1] (at 50.0 µM); 18% in assay [2] (setting [7]); 18% in assay [2] (setting [8]); 79.9% (active) in assay [2] (at 50.0 µM). For the same molecule, the growth inhibition in assay [3] (setting [7]) is 10%; in assay [3] (setting [8]), 10%; in assay [3] (at 50.0 µM), 86.2% (active); in assay [4] (setting [7]), 5%; in assay [4] (setting [8]) it was 5%; in assay [4] (at 50.0 µM), 84.5% (active). Further, the growth inhibition in assay [5] (setting [7]) was -3%; in assay [5] (setting [8]) it was -3%; in assay [5] (at 50.0 µM), 88% (active); in assay [6] (setting [7]), 1%; in assay [6] (setting [8]), 1%; in assay [6] (at 50.0 µM), 78% (active).
Take `O=C1C(=O)c2cc(Cl)ccc2-c2ccc(Cl)cc21`: the growth inhibition in assay [1] (setting [7]) is 20%; in assay [1] (setting [8]), 90% (active); in assay [1] (at 50.0 µM) it was 91% (active); in assay [2] (setting [7]) it was 30%; in assay [2] (setting [8]), 95% (active); in assay [2] (at 50.0 µM) it was 93.9% (active). Also, the growth inhibition is 33% in assay [3] (setting [7]); 95% (active) in assay [3] (setting [8]); 94% (active) in assay [3] (at 50.0 µM); -4% in assay [4] (setting [7]); 94% (active) in assay [4] (setting [8]); 88.5% (active) in assay [4] (at 50.0 µM). For the same molecule, the growth inhibition in assay [5] (setting [7]) was 56%; in assay [5] (setting [8]) it was 94% (active); in assay [5] (at 50.0 µM), 86.6% (active); in assay [6] (setting [7]) it was 30%; in assay [6] (setting [8]) it was 95% (active); in assay [6] (at 50.0 µM), 93.5% (active).
`O=C(Nc1ccccc1C(=O)NC(=O)c1ccccc1NC(=O)c1ccccc1)c1ccccc1`: the growth inhibition in assay [1] (setting [7]) was -4%; in assay [1] (setting [8]), 99% (active); in assay [1] (at 50.0 µM), 58.9%; in assay [2] (setting [7]), 10%; in assay [2] (setting [8]), 99% (active); in assay [2] (at 50.0 µM), 57.5%. The growth inhibition in assay [3] (setting [7]) was -2%; in assay [3] (setting [8]), 99% (active); in assay [3] (at 50.0 µM), 54.8%; in assay [4] (setting [7]), 4%; in assay [4] (setting [8]), 99% (active); in assay [4] (at 50.0 µM), 40.8%. Moreover, the growth inhibition in assay [5] (setting [7]) was -1%; in assay [5] (setting [8]), 99% (active); in assay [5] (at 50.0 µM), 46.1%; in assay [6] (setting [7]), 5%; in assay [6] (setting [8]), 99% (active); in assay [6] (at 50.0 µM), 63.5%.
Take `[Pt].c1ccc(P(CCP(CCP(c2ccccc2)c2ccccc2)CCP(c2ccccc2)c2ccccc2)c2ccccc2)cc1`: the growth inhibition in assay [1] (setting [7]) was 6%; in assay [1] (setting [8]), 83% (active); in assay [1] (at 50.0 µM), 71.2% (active); in assay [2] (setting [7]) it was 36%; in assay [2] (setting [8]), 91% (active); in assay [2] (at 50.0 µM) it was 84.2% (active). Besides, the growth inhibition in assay [3] (setting [7]) is 19%; in assay [3] (setting [8]) it was 89% (active); in assay [3] (at 50.0 µM) it was 80% (active); in assay [4] (setting [7]), 6%; in assay [4] (setting [8]), 91% (active); in assay [4] (at 50.0 µM), 78% (active). The growth inhibition was 0% in assay [5] (setting [7]); 92% (active) in assay [5] (setting [8]); 80.2% (active) in assay [5] (at 50.0 µM); 17% in assay [6] (setting [7]); 89% (active) in assay [6] (setting [8]); 79% (active) in assay [6] (at 50.0 µM).
`CCC(=O)Oc1ccc(-c2ccccc2)cc1Cl`: the growth inhibition in assay [1] (setting [7]) was -3%; in assay [1] (setting [8]), 98% (active); in assay [1] (at 50.0 µM), 97% (active); in assay [2] (setting [7]), -3%; in assay [2] (setting [8]), 99% (active); in assay [2] (at 50.0 µM), 98.2% (active). The growth inhibition in assay [3] (setting [7]) was -2%; in assay [3] (setting [8]), 96% (active); in assay [3] (at 50.0 µM), 97.5% (active); in assay [4] (setting [7]) it was -2%; in assay [4] (setting [8]) it was 98% (active); in assay [4] (at 50.0 µM), 96% (active). Moreover, the growth inhibition in assay [5] (setting [7]) was 14%; in assay [5] (setting [8]) it was 99% (active); in assay [5] (at 50.0 µM), 98.8% (active); in assay [6] (setting [7]), 0%; in assay [6] (setting [8]), 98% (active); in assay [6] (at 50.0 µM), 98.2% (active).
Turning to `CC12CCC(=O)C=C1CCC1C2C(O)CC2(C)C(c3csc(N)n3)CCC12` (stereo not given), the growth inhibition in assay [1] (setting [7]) was 58%; in assay [1] (setting [8]), 98% (active); in assay [1] (at 50.0 µM), 98.8% (active); in assay [2] (setting [7]) it was 17%; in assay [2] (setting [8]) it was 98% (active); in assay [2] (at 50.0 µM) it was 96.8% (active). Besides, the growth inhibition in assay [3] (setting [7]) is 49%; in assay [3] (setting [8]), 97% (active); in assay [3] (at 50.0 µM), 98% (active); in assay [4] (setting [7]), 23%; in assay [4] (setting [8]), 90% (active); in assay [4] (at 50.0 µM) it was 94.5% (active). For the same molecule, the growth inhibition in assay [5] (setting [7]) was 27%; in assay [5] (setting [8]), 97% (active); in assay [5] (at 50.0 µM) it was 96.8% (active); in assay [6] (setting [7]) it was 38%; in assay [6] (setting [8]) it was 96% (active); in assay [6] (at 50.0 µM) it was 96% (active).
Turning to `CC(C)NC(=O)OCCN=C1c2ccccc2CCc2ccccc21`, the growth inhibition in assay [1] (setting [7]) was -17%; in assay [1] (setting [8]), 95% (active); in assay [1] (at 50.0 µM), 76.4% (active); in assay [2] (setting [7]), -32%; in assay [2] (setting [8]), 96% (active); in assay [2] (at 50.0 µM), 78.8% (active). For the same molecule, the growth inhibition in assay [3] (setting [7]) was -46%; in assay [3] (setting [8]), 89% (active); in assay [3] (at 50.0 µM) it was 77.5% (active); in assay [4] (setting [7]), -26%; in assay [4] (setting [8]) it was 60%; in assay [4] (at 50.0 µM), 61.5%. Further, the growth inhibition is -62% in assay [5] (setting [7]); 97% (active) in assay [5] (setting [8]); 81.5% (active) in assay [5] (at 50.0 µM); -11% in assay [6] (setting [7]); 95% (active) in assay [6] (setting [8]); 68.8% in assay [6] (at 50.0 µM).
Regarding `CCCCCc1cc(Cl)cc(Cl)c1O`, the growth inhibition was -5% in assay [1] (setting [7]); 45% in assay [1] (setting [8]); 60.1% in assay [1] (at 50.0 µM); -23% in assay [2] (setting [7]); 0% in assay [2] (setting [8]); 10.1% in assay [2] (at 50.0 µM). The growth inhibition in assay [3] (setting [7]) was -5%; in assay [3] (setting [8]), 26%; in assay [3] (at 50.0 µM) it was 67.5%; in assay [4] (setting [7]) it was 0%; in assay [4] (setting [8]), -6%; in assay [4] (at 50.0 µM) it was -13.2%. The growth inhibition was -22% in assay [5] (setting [7]); -22% in assay [5] (setting [8]); 9.05% in assay [5] (at 50.0 µM); -3% in assay [6] (setting [7]); 18% in assay [6] (setting [8]); 62.1% in assay [6] (at 50.0 µM).
In the case of `C/C(=N\NC(=S)N1CCC(C)CC1)c1ncccn1`, the growth inhibition in assay [1] (setting [7]) was -4%; in assay [1] (setting [8]) it was 98% (active); in assay [1] (at 50.0 µM), 99.2% (active); in assay [2] (setting [7]), -5%; in assay [2] (setting [8]), 99% (active); in assay [2] (at 50.0 µM), 99.2% (active). For the same molecule, the growth inhibition in assay [3] (setting [7]) was 0%; in assay [3] (setting [8]) it was 98% (active); in assay [3] (at 50.0 µM), 99.3% (active); in assay [4] (setting [7]) it was -7%; in assay [4] (setting [8]) it was 98% (active); in assay [4] (at 50.0 µM) it was 98.8% (active). The growth inhibition was -1% in assay [5] (setting [7]); 98% (active) in assay [5] (setting [8]); 99.3% (active) in assay [5] (at 50.0 µM); -4% in assay [6] (setting [7]); 99% (active) in assay [6] (setting [8]); 98.9% (active) in assay [6] (at 50.0 µM).
